The supplement of paper PMC11417369
± gives the standard deviation of the averaged measurements. In all, about 25,000 sequences were measured (“ln(normalized median fluorescence intensity)”: median about 7.9, highest 2% from about 11 on). The entries come from a sample that favours the highest values as a whole.

Tested on: PfAP2-I AP2 domain 3 (GST-tagged)
Assay: gcPBM binding intensity (ln(normalized median fluorescence intensity)); higher = stronger DNA binding
Method in brief: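 Binding intensity values are the highest Masliner-normalised natural-log median intensity among replicate spots of either probe orientation. The binding step lasted 1 h in 1× PBS with 1% milk, 0.2 mg/ml BSA, 0.5% salmon testes DNA and 0.03% Triton X-100, using GST-tagged P. falciparum DNA-binding domains expressed in E. coli on an Agilent 4 × 180k array of primer-extended double-stranded 36-bp intergenic genomic probes plus negative controls. Alexa488 anti-GST antibody and a 488 nm scan detected bound protein.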

Row | Sequence | gcPBM binding intensity (ln)
1 | TATATAATAATTTAGAGTACTGATAAAATATTCCAT [XGTACX_site6200] | 7.55 ± 0.47
2 | AAAAATACAATTTTCTTGCACTTTGTTGCATTGTAA | 9.79 ± 0.32
3 | TTAACAAAATTTTTAACACACAAAAAAAAAAAAAAA [CACACA_site1828] | 8.2 ± 0.8
4 | ATTATGCACCAACACACACACACACCCCTAAAAAAT [CACACA_site2568] | 11.4 ± 0.79
5 | TGTAAATTATAACGTGCACACATATTTAAAATGAAA [CACACA_site8915] | 11.2 ± 0.15
6 | ACCCTATTTATATATACACACACATATATAAATAAA [CACACA_site8980] | 8.24 ± 0.36
7 | TATCTTTTTACAATAGTGCATATGTTATCATTAATA [GTGCAC_site9489] | 9.54 ± 0.18
8 | AAAATCTAATATAATGCACACATAAAAAAAAAATCA [CACACA_site8871] | 11 ± 0.68
9 | ATTATGAATTTAAGACGTACAAAAAATTTTTATTCA [XGTACX_site5682] | 7.8 ± 0.31
10 | TTTTGTTATAAATAATGTACATATTTATTTAAAATT [XGTACX_site6610] | 7.69 ± 0.38
11 | GTTTTAACAAAATTAGTGCATTTATCAATTATATAA | 10.5 ± 0.14
12 | GAAAATATTATAGCACCACACACTTATTTTATATAT [CACACA_site2265] | 10.5 ± 0.71
13 | TATATTTTTATGTGTGTGCACAAAATAACAAAATAT [GTGCAC_site9596] | 11.1 ± 0.35
14 | AAGAGAGAGAAATATGCACACATAAGGGAAATAAAT [CACACA_site8300] | 8.895 ± 0.049
15 | TATTTATGCACGCGTGCACACACATATGAAAAAAGG [CACACA_site9090] | 11.1 ± 0.59
16 | AAGAACATATTATATACATGCATAATTCGATAGATT [TGCATGCA_site882] | 7.9 ± 0.69
17 | GGAAAAAATATATGCACACCCCCCAAAAAAAAAAAA [CACACA_site2222] | 10.6 ± 0.2
18 | TTTTTTTTGTATTAATGTACATATAACTTTTTTTTT [XGTACX_site7903] | 7.7 ± 0.49
19 | ATTTTTAATATTATTACACACACTAATAAAAAAAAA [CACACA_site8265] | 7.96 ± 0.27
20 | TTCTTCTGTTTTATTACACACCATTTTGTGGATACA [CACACA_site5181] | 8.38 ± 0.71

Row | Sequence | gcPBM binding intensity (ln)
21 | CCCATGCATTTTTGCACACACATATATTTATAAATA [CACACA_site6785] | 9.75 ± 0.17
22 | AAAAAAAAAAAATTATGTACATATTATATATAATGG [XGTACX_site2885] | 7.77 ± 0.45
23 | GGAAGCTAATTACACACATGCATATTTTTTTTTCAA [TGCATGCA_site548] | 8.16 ± 0.83
24 | TGTCGGCTTAGATTAGTGCACTGAAAAATGAAGTAT [GTGCAC_site9919] | 11.8 ± 0.28
25 | AAAATAGCTGTATAGAGTACATATAAATAATGTTGT [XGTACX_site5692] | 7.57 ± 0.58
26 | GAACTTTACAACCCAACACACAAAAAAGAAAAGAAA [CACACA_site1717] | 7.87 ± 0.46
27 | TATTCCTATATAAAGACACACATATGTAACTACGAT [CACACA_site4139] | 7.68 ± 0.59
28 | GGAAATAATATTATTACACACCAAAATGTATAAAAA [CACACA_site4036] | 8.36 ± 0.85
29 | TTATTTTATTTTTTTGTGCACATATATATTTATAAA [GTGCAC_site9615] | 10.86 ± 0.028
30 | TAATGGTGTTCATGTGGTACACTTTATAAATTGGCA [XGTACX_site729] | 7.9 ± 0.47
31 | TATAATAACAATTTAGTGCATATAATAATATTTTAT | 10 ± 0.19
32 | ATTATTATATATATAACACACATAATTATATACTTA [CACACA_site1563] | 7.89 ± 0.38
33 | ATATATCTTTATATAGTGCATTAAATATGTTGTAAT [GTGCAC_site9953] | 11.5 ± 0.54
34 | GATAATGAATGATGCACACTAAAAATATTCTACAAC [CACACA_site3622] | 8.66 ± 0.16
35 | TATTATATTTGTATGTGTACTTATATGGTTGTAATA [XGTACX_site4548] | 7.87 ± 0.26
36 | TTTTTTTTTTTTTCAAGTACATATATATATATATAA [XGTACX_site2098] | 7.99 ± 0.45
37 | CATGACATATCCTGTAGTACAACGTATATATAAGAT [XGTACX_site2577] | 7.8 ± 0.61
38 | AATATAATATATTGCACACAAAAAGTGAATTATTCT [CACACA_site1684] | 10.2 ± 0.4
39 | TAATATATAACGTGCACACACACATCTACGTATGAA [CACACA_site5080] | 10.82 ± 0.099
40 | ATGGATTATACGTGCACACATATATACAAATAAATA [CACACA_site640] | 11.19 ± 0.035

Row | Sequence | gcPBM binding intensity (ln)
41 | ATATATAAATAAATAGTGCATTTTAATATTTAACGT | 10 ± 0.18
42 | TTTATTTATCTTTACGCACACACTTGCATGTACAAA [CACACA_site1118] | 9.455 ± 0.021
43 | AATTTTTTATTCTTTGCATGTCATCATATATAATAT [TGCATGCA_site549] | 8.12 ± 0.69
44 | AATATAAGTTTATTAGTGCACAGATAAATATATATT [GTGCAC_site9784] | 11.4 ± 0.23
45 | TCTTTTTTTTCTTTTTTTTTATTTAAATATCAAGTA [CACACA_negctrl_site1354] | 7.59 ± 0.34
46 | ATATATGTACAAATTGTGCGCAATAATTTTGTCTTT | 9.06 ± 0.33
47 | TACTTATTTGATTGGGTGCATATATATAGTATGTAT [GTGCAC_site9845] | 11 ± 0.73
48 | TTAACGTAAAATATAGTGCATAGTATCATATTGATA [GTGCAC_site9527] | 9.5 ± 0.099
49 | AGTGACACCAAAGGGGTGCAATGAAATTAAAAATAT | 10.7 ± 0.24
50 | AATTTTCCATAGATTGTGCACAAATTTTTATTTTGT | 10.9 ± 0.2
51 | TATACGGACTCTAAGTGTACTTAAAATAATTCAAAC [XGTACX_site3606] | 7.75 ± 0.53
52 | AAGGCATGACTATCTGCACACATAAAAATAAGAAAT [CACACA_site8180] | 8.62 ± 0.39
53 | ATAAAATATATATGCACACACATATATATTTCATAC [CACACA_site3547] | 9.5 ± 0.14
54 | GAACAACAACAAAAAAAAAAAAAAAAAAAAAAAAAA [CACACA_negctrl_site199] | 8.12 ± 0.83
55 | AATAATGAAACAGGAAAAAAATATTGTTAAAATGTA [XGTACX_negctrl_site400] | 7.95 ± 0.78
56 | TATTATAATATATTTGTGCACATAATACCTCCGCTA [GTGCAC_site9570] | 10.7 ± 0.18
57 | CATTTGCACCCGCACACACACATAAAAAGAAAAATA [CACACA_site4350] | 10.7 ± 0.8
58 | ATTATTTTATAATTCACACATAAATAAAAAAAAAAT [CACACA_site5290] | 7.76 ± 0.32
59 | TTATATTTTACAAATGCACACATAATTTTTTTTTTT [CACACA_site8890] | 9.04 ± 0.19
